An excerpt weighted towards active compounds, which were near 4.7% of everything screened.
TIM10 inh: growth inhibitors of TIM10 yeast strain; inhibition, % at 10 µM; S. cerevisiae TIM10 strain growth, BacTiter-Glo luminescence, 24 h; actives 1.4% (n = 330,000); AID 463195;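 active = inhibition of 40% or more at the single tested concentration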;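 note: wild-type TIM10 isogenic control strain grown at permissive 25 °C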
tim23-1 inh: growth inhibitors of tim23-1 mutant yeast; S. cerevisiae tim23-1 growth, BacTiter-Glo luminescence, 24 h; inhibition, % at 20 µM; actives 1.3% (n = 330,000); AID 463212;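 active = growth inhibition of the mutant yeast at or above 50%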;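 note: temperature-sensitive mutant grown at 25 °C; plate controls were DMSO-treated mutant yeast for no effect and medium wells lacking yeast for full effect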
tim10-1 inh: inhibits growth of tim10-1 mutant yeast | S. cerevisiae tim10-1 ts strain growth, BacTiter-Glo, 24 h | inhibition, % at 20 µM | actives 2.2% (n = 330,000);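 active = inhibition of at least 40%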;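 note: mutant grown at 25 °C; 0% = DMSO wells with yeast and 100% = wells holding no yeast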
PfHsp90 set2: reduces growth (ATP signal) of yeast expressing P. falciparum Hsp90; actives 0.32% (n = 310,000); inhibition, % at 9.4 µM; S. cerevisiae expressing PfHsp90, BacTiter-Glo ATP, 48 h; yeast lacking PDR1 and PDR3 efflux regulators;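 active = every replicate shows inhibition above about 80%, whatever the replicate mean, limit read from the data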;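 note: 0% = DMSO neutral controls and 100% = 20 µM radicicol positive controls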
Calb FLC: C. albicans growth modulation with fluconazole; C. albicans CaCi-2 (fluconazole-resistant clinical isolate) + fluconazole, Alamar Blue growth, 48 h; growth inhibition, % (concentration not given with the values); actives 0.57% (n = 300,000);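 active = growth inhibition above about 58% in most replicates, limit read from the data, passing the limit was not always enough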;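 note: all wells also contain fluconazole at 8 µg/ml as a sub-toxic cotreatment; 0% = median of DMSO wells and 100% = median of geldanamycin control wells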
SKKanGAS inh: blocks kanamycin growth of S. pyogenes SKKanGAS strain | BacTiter-Glo, 6 h | inhibition, % at 7.5 µM | actives 1.3% (n = 300,000);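 active = mean replicate score, as percent of positive control median, at least 50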;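 note: strain carries kanamycin resistance gene driven by streptokinase promoter and grows in 40 µg/ml kanamycin; loss of luminescence reflects streptokinase promoter inhibition or plain growth inhibition; 0% = median of DMSO wells and 100% = positive control at its reference dose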
tim10-1 conf: tim10-1 yeast growth inhibition, confirmed; inhibition, % at 20 µM; S. cerevisiae tim10-1 ts strain growth, BacTiter-Glo, 24 h; actives 56% (n = 7,400); shares compounds with tim10-1 inh; AID 463213;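 active = inhibition of yeast growth at or above a set limit in either of two repeat tests at 20 µM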;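 note: tim10-1 mutant grown at permissive 25 °C to find synthetic lethal compounds; 0% = DMSO yeast wells and 100% = medium wells without yeast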
Active calls of the source: *; ? = inconclusive; · = no result shown.

SMILES | TIM10 inh | tim23-1 inh | tim10-1 inh | PfHsp90 set2 | Calb FLC | SKKanGAS inh | tim10-1 conf
FC(F)(F)c1cnc(Nc2ccc(N3CCOCC3)cc2)c(Cl)c1 | 15 | 19 | 44* | -115 | 3 | -17 | 21
CCC(=O)Nc1ccc(C(=O)OCc2ccccc2)cc1 | 35 | 32 | 41* | · | 5 | -3 | 36*
CCOc1ccc(N(CC(=O)NC(C)(C)C)C(=O)CCC(=O)Nc2nccs2)cc1 | -4 | -2 | -10 | 4 | -8 | 11 | ·
C=CCN1C(=O)C2(NNc3ccccc3O2)c2ccccc21 (stereo not given) | 34 | 36 | 1 | -8 | 11 | 43 | ·
COc1ccc(CC(=O)O/N=C(\N)Cc2ccc(OC)cc2)cc1 | 1 | 4 | 10 | -8 | -19 | 2 | ·
COc1ccc(Nc2ncnc3scc(-c4ccc(OC)cc4)c23)cc1 | 39 | 40 | 49* | -6 | 2 | 50* | 36*
O=C(OCC(=O)N(CCc1ccccc1)Cc1ccccc1)c1cccc(S(=O)(=O)N2CCOCC2)c1 | · | · | · | -29 | · | · | ·
CC(=O)c1c(C)[nH]c(C(=O)OCC(=O)c2c[nH]c3ccccc23)c1C | 1 | 6 | 12 | -3 | · | · | ·
C=C(C)C(=O)Oc1ccc(N2C(=O)[C@@H]3C4C=CC(C4)[C@@H]3C2=O)cc1 | 5 | 29 | 35 | 3 | -6 | -2 | ·
COc1ccccc1C1=Nn2c(nnc2C2CCCCC2)SC1 | -3 | 16 | 44* | 4 | · | · | 19
O=C(NCc1ccccc1)c1nc(-c2cccs2)no1 | 5 | 12 | 40* | 0 | · | · | 38*
CC(=O)Oc1ccc(C(=O)Nc2ccc(S(=O)(=O)N3CCOCC3)cc2)cc1 | -5 | 17 | 7 | -10 | 10 | 1 | ·
CC(C)N(C(=O)N1CCN(c2ccnc3cc(Cl)ccc23)CC1)C(C)C | 23 | 43 | 40* | -20 | 20 | -9 | 29*
Cc1nnc(-c2cccc(Br)c2)c2cn(-c3cccc(Br)c3)nc12 | 19 | 2 | 28 | 27 | 1 | 29 | ·
C=CCNc1sc(C(=O)c2ccccc2)c(N)c1-c1nc2ccccc2s1 | 22 | 44 | 40* | · | 44 | 22 | 18
CCc1cccc(C)c1NC(=O)COC(=O)c1c2c(nc3ccccc13)/C(=C\c1cccs1)CCC2 | 5 | 17 | 10 | -16 | -7 | 15 | ·
COc1ccc(-n2c(C)nc3c(cnn3-c3ccc(Cl)cc3)c2=O)cc1 | 25 | 30 | 41* | -34 | 11 | 6 | 8
Cc1ccc(C2=NN(C(=O)CN3CCN(C4CCS(=O)(=O)C4)CC3)C(c3ccco3)C2)cc1 (stereo not given) | -1 | 9 | 4 | -1 | · | · | ·
N=c1n(Cc2ccc(Cl)cc2)c2ccccc2n1CC(O)COc1ccccc1 (stereo not given) | 5 | 23 | 16 | 1 | 30 | 11 | ·
O=C(NC(=S)Nc1ccccc1N1CCCC1)c1ccc(F)cc1 | 14 | 12 | 41* | 5 | 1 | -9 | 28
CCCCNC(=O)C(=O)Nc1cc2c3c(c1)CCC(=O)N3CCC2 | -31 | -16 | 43* | 11 | 10 | -3 | -35
Cc1ccc(S(=O)(=O)N(C)CC(=O)Nc2nc3ccccc3s2)cc1 | 5 | 24 | 6 | -24 | -2 | 10 | ·
CCNC(=S)N/N=C/c1c(Cl)cccc1Cl | 21 | 19 | 41* | 4 | -63 | -9 | 22
CNC(=O)c1nnsc1S(=O)(=O)c1ccc(Cl)cc1 | 23 | 32 | 58* | -118 | -7 | 1 | 47*
O=C(Cc1cccc2ccccc12)NCCc1ccccc1 | -19 | 19 | -1 | 4 | 1 | 4 | ·
O=C(/C=C/NCc1cccnc1)c1ccc(-c2ccccc2)cc1 | 26 | 39 | 12 | ? | -4 | 2 | ·
Cc1cc(C)c2c(-n3cccc3)c(C(=O)NNS(=O)(=O)c3ccc(Cl)cc3)sc2n1 | 32 | 40 | 43* | -17 | 21 | 29 | 32*
COc1ccccc1-c1nn2c(C(F)(F)F)nnc2s1 | 29 | 20 | 45* | · | 6 | -3 | 34*
O=C(/C=C/c1ccco1)OCC(=O)N1CCCCC1 | -14 | 2 | -5 | · | · | · | ·
Cc1c(C(=O)N2CCN(Cc3ccc4c(c3)OCO4)CC2)sc2ncnc(N3CCN(c4ccccc4)CC3)c12 | 21 | 24 | 48* | 10 | -3 | 19 | 7

Screening data as filed in PubChem.
